# Assay outcomes: PubChem, The Scripps Research Institute Molecular Screening Center
# Most compounds without a hit are left out; they make up all but 4.1% or so of the library.
# ssDAF-12 act: activators of S. stercoralis DAF-12 nuclear receptor. activation, % at 6.8 µM. HEK293 ssDAF-12/GRIP1 lit1-tk-luc reporter, luminescence; % of 3 µM dafachronic acid response. AID 652126. 370,000 tested, 1% active;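 active = activation above the mean over all tested compounds plus 3 SD, cut at about 0.9% in these data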;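 note: 0% = DMSO-only wells and 100% = 3 µM delta7-dafachronic acid wells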
# hgDAF12 agonist: activates the H. glycines DAF-12 receptor ligand-binding domain; HEK293 GAL4-hgDAF12 UAS-luciferase reporter, agonist luminescence; normalized to butyrate control; activation, % at 6.8 µM; 370,000 tested, 1.8% active;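 active = activation above a cutoff set at the mean of all screened compounds plus 3 SD, cut at about 10% in these data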;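 note: 0% = DMSO wells and 100% = sodium butyrate wells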
# DAX1 inh-1: blocks DAX1 repression of SF-1 activated StAR promoter; 370,000 tested, 1.1% active; inhibition, % at 6.8 µM; HEK293T StAR-luciferase reporter, SF-1/DAX-1 repression relief;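 active = inhibition above the mean over all tested compounds plus 3 SD, cut at about 3.6% in these data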;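 note: 0% = DAX-1 cells with DMSO and 100% = cells lacking DAX-1 with DMSO; higher inhibition means more luminescence from relief of DAX-1 repression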
# hcDAF12 agonist: activates DAF-12 receptor from parasite H. contortus | HEK293 hcDAF-12 lit1-tk-luc reporter, luminescence; 0% DMSO, 100% Δ7-dafachronic acid | activation, % at 6.8 µM | 370,000 tested, 1.4% active;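 active = activation above the mean of all tested compounds plus 3 SD, cut at about 5.5% in these data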;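 note: 100% = response to 3 µM Δ7-dafachronic acid high control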
# DAX1 inh-2: NR0B1 (DAX1) inhibition; inhibition, % at 6.75 µM; 340,000 tested, 0.99% active; AID 504766; HEK293 Gal4-DAX1 luciferase reporter, luminescence; P51843;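 active = inhibition above the mean over all tested compounds plus 3 SD, cut at about 4.2% in these data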;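 note: 0% = DAX1-transfected cells with DMSO and 100% = empty-vector control cells with DMSO; inhibition shows as a rise in luminescence from relieved DAX1 repression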
# Target sequence (P51843 207-470 limits assumed): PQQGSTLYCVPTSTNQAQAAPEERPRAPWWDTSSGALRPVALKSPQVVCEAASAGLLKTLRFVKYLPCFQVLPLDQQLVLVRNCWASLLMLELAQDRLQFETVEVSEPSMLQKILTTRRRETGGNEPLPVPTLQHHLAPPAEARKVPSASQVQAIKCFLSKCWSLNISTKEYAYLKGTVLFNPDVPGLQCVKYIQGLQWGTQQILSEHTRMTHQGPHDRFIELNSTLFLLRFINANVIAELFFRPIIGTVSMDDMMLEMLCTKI
# * hit, by the source's call; . = no result given.
SMILES,ssDAF-12 act,hgDAF12 agonist,DAX1 inh-1,hcDAF12 agonist,DAX1 inh-2
COc1ccc2nc(NC(=S)NC(=O)c3ccco3)sc2c1,0,11*,1,3,1
CCOC(=O)c1ccc2[nH]c3ccccc3c2c1,0,11*,1,3,8.0*
Cc1cccc(NC(=S)NNc2cccc(Cl)c2)c1,1.0*,1,0,3,-1
COc1cccc(-c2cc(C(=O)Nn3cnnc3)c3ccccc3n2)c1,0,0,1,6.0*,-1
CCn1c(NCc2cccs2)nc2ccccc21,-1,0,0,-1,1
O=[N+]([O-])c1cccc(S(=O)(=O)Nc2cccc(-c3ccc(N4CCOCC4)nn3)c2)c1,0,3,4.4*,0,-1
COc1ccc(OC)c(/C=C/C(=O)Nc2ccc(OC)nc2)c1,-2,1,-1,0,5.6*
CC(C)C[C@H](NC(=O)[C@H](Cc1ccccc1)n1c(=O)[nH]c2ccccc2c1=O)C(=O)N1CCC(C(=O)O)CC1,-1,1,0,2,0
Cc1ccc(-c2nnc(-c3cc(C)on3)o2)cc1,0,12*,2,3,4
CC(C)c1ccc(CNc2ccc([N+](=O)[O-])cn2)cc1,-1,12*,3.9*,3,1
CCOC(=O)c1c(-c2ccccc2)csc1NC(=O)c1ccc(S(=O)(=O)N2CCOCC2)cc1,-1,11*,0,0,2
Cc1cc(C)cc(C(=O)NCCC(=O)N2CCC3(CC2)NCCc2[nH]cnc23)c1,-2,0,3.9*,0,1
CSc1nc2ccc(NC(=O)c3ccc(=O)[nH]c3)cc2s1,-1,0,0,0,-2
COc1ccc(OC(=O)c2cnn(-c3ccccc3)c2C)cc1,0,13*,2,3,2
COc1cccc(-n2c([S-])c(C(=O)Nc3ccc(S(=O)(=O)N4CCOCC4)cc3)[n+]3cc(C(N)=O)ccc23)c1,0,10,1,1,4.2*
CCc1ccc(N2C(=O)CC(Cn3nc(C)cc3C)C2=O)cc1 (configuration not stated),-1,0,0,0,5.1*
O=[N+]([O-])c1cccc(COc2cccc(CO)c2)c1,-1,9,2,0,1
CCOC(=O)c1c(CSC(=N)N)n(-c2ccccc2)c2cc(Br)c(OC(C)=O)cc12,-1,-1,1,-1,4.3*
C/C(=N\NC(=O)c1cc(C(C)C)[nH]n1)c1ccncc1,-1,-1,0,1,-1
COc1cc(OC)cc(-c2nc(-c3ccc(Br)cc3)no2)c1,-1,0,0,2,1
CCCCCCCCNCCS(=O)(=O)NCCCCCCCC,0,0,0,0,2
COc1cc(/C=N/N=C(/N)c2nonc2N)cc(Br)c1OCc1ccccc1C,-1,4,-1,-3,1
COc1ccc(C2C=C(C)Nc3ncnn32)cc1 (configuration not stated),-1,3,2,0,4.6*
C/C(Cn1cnc([N+](=O)[O-])n1)=N\NC(=O)c1ccccc1F,1,11*,1,1,1
C[C@@H]1CN([C@@H](C)CO)C(=O)CCCn2cc(nn2)CO[C@H]1CN(C)C(=O)Nc1cccc(Oc2ccccn2)c1,-1,-1,1,-1,.
SMILES,ssDAF-12 act,hgDAF12 agonist,DAX1 inh-1,hcDAF12 agonist,DAX1 inh-2
O=C(NCCCn1ccnc1)c1cc2ccccc2oc1=O,-1,0,1,2,1
O=C(NCc1ccccc1)c1cnc(Cc2c[nH]c3ccccc23)c(I)c1,0,0,1,1,.
Cn1nnnc1SCC(=O)N1CCN(C(=O)c2ccco2)CC1,-1,2,0,-1,4.3*
COc1ccc2oc(=Nc3ccc(C(=O)O)cc3)c(C(=O)NCc3ccco3)cc2c1,-1,0,-1,-2,4
COc1ccc(-c2csc(N3CCOCC3)n2)cc1OC,-1,11*,0,2,1
COc1ccc2c(=O)c3c(=O)n(CCc4ccccc4)c(C)nc3oc2c1,0,0,0,3,.
CCOC(=O)C1=CC[C@@H](c2ccccc2C(F)(F)F)N(S(=O)(=O)c2ccc(C)cc2)[C@H]1c1ccc(C#N)cc1,-1,-1,3,-1,.
Nc1[nH]c(N=NC(=O)c2ccccc2O)c2ccccc12,-1,12*,3,2,2
Brc1ccccc1OCCOc1cccc2cccnc12,-1,-1,1,0,0
